Drawing on PubChem BioAssay (EPA / NIEHS), this text covers AC50 and outcome for 31 compounds.

“And” between values parts separate entries of the source, which are not always exact repeats. Identical values can stand only once. A structure can be active in one record and inactive in another. The source made the active and inactive calls. How the source made its calls: active means hit-call score of the fitted dose curve at least 0.9, where 1 is the maximum; inactive means score below 0.9.

The experiment in a line: ATG_DR4_LXR_CIS: Attagene CIS-FACTORIAL HepG2 Assay for human Liver X Receptor (LXR), DR4 submotif (AID 2282929). The following applies: HepG2 Attagene DR4 cis-reporter, mRNA transcription; actives raise or lower the signal. The procedure:
ATG_CIS is a cell-based, multiplexed-readout assay that uses HepG2, a human liver cell line, with measurements taken at 24 hours after chemical dosing in a 24-well plate.ATG_DR4_LXR_CIS is one of 52 assay component(s) measured or calculated from the ATG_CIS assay. It is designed to make measurements of mRNA induction, a form of inducible reporter, as detected with fluorescence intensity signals by Reverse transcription polymerase chain reaction (RT-PCR) and Capillary electrophoresis technology.Data from the assay component ATG_DR4_LXR_CIS was analyzed into 1 assay endpoint. This assay endpoint, ATG_DR4_LXR_CIS, was analyzed with bidirectional fitting relative to DMSO as the negative control and baseline of activity. Using a type of inducible reporter, measures of mRNA for gain or loss-of-signal activity can be used to understand the reporter gene at the transcription factor-level as they relate to the gene NR1H2 and NR1H3. Furthermore, this assay endpoint can be referred to as a primary readout, because this assay has produced multiple assay endpoints where this one serves a reporter gene function. To generalize the intended target to other relatable targets, this assay endpoint is annotated to the nuclear receptor intended target family, where the subfamily is non-steroidal.
Human liver HepG2 cells are transiently transfected with multiple reporter transcription units (MRTUs) in 6-well plates using FuGene 6 reagent (Roche; 3 ml FuGene/1 mg DNA). The MRTU constructs are regulated by a cis-regulating element (promoter). […] A major difference between the CIS and TRANS system is that in CIS activities of endogenous TFs are measured, whereas the TRANS assay evaluates changes in activities of exogenous, chimeric NR-Gal4 proteins. […] At the end of 24 hour incubation, total RNA was isolated using TriZol reagent (Invitrogen). The isolated RNA is then reverse-transcribed using oligo(dT) primer and Mo-MLV reverse transcriptase (Invitrogen) with DNAse I (Ambion) treatment for 30 min. The one-tenth of the produced cDNA was amplified by PCR using Taq DNA polymerase (Invitrogen) and two reporter sequence-specific primers. The PCR products were fluorescently labeled by primer extension with 6-arboxyfluorescein (6-FAM) 5'-labeled reporter sequence-specific primer (2 min at 95 C, 20 s at 68 C and 10 min at 72 C) and these products were digested with 5U of HpaI (New England Biolabs) for 2h at 37 C. The fragments were purified using Qiaquick PCR columns (Qiagen), analyzed on an ABI 3130xL genetic analyzer (Applied Biosystems) with peak positions identified by using a set of X-rhodamine (ROX)-labeled MapMarker1000 molecular weight standards (BioVentures). The raw capillary electrophoresis data was processed using Attagraph software (Attagene).
`O=C(O)C(F)(F)C(F)(F)C(F)(F)C(F)(F)C(F)(F)C(F)(F)C(F)(F)C(F)(F)F`: the AC50 (as a rule, the concentration giving half of the maximal activity seen) was 81.9 µM (active) and 50 µM (active); the compound was called inactive.

As to `CCOP(=S)(OCC)SCSC(C)(C)C`, the AC50 is 10.6 µM (active) and the compound was classed as inactive.

Consider `C1CC2OC2CC1C1CO1` (stereo not given), for which the compound was called inactive.

With `Nc1ccc(-c2ccc(N)cc2)cc1`, the compound was called inactive.

Regarding `CCOC(=O)C(O)(c1ccc(Cl)cc1)c1ccc(Cl)cc1`, the AC50 was 8.72 µM (active).

Regarding `NS(=O)(=O)C(F)(F)C(F)(F)C(F)(F)C(F)(F)C(F)(F)C(F)(F)C(F)(F)C(F)(F)F`, the compound was called inactive; the AC50 is 33.4 µM (active) and 105 µM (active).

For the compound `C[C@]12CCC(=O)C=C1CC[C@@H]1[C@@H]2CC[C@@]2(C)[C@H]1CC[C@]2(C)O`, the AC50 was 163 µM (active) and the call was inactive.

Regarding `CCOCCOC(C)=O`, the compound was classed as inactive.

In the case of `CCCCCCCCCc1ccc(O)cc1`, the AC50 is 30.2 µM (active) and 11.1 µM (active); the compound was called inactive.

As to `Cc1ccccc1CO[C@@H]1C[C@@]2(C(C)C)CC[C@]1(C)O2`, the outcome was inactive.

In the case of `O=NN(c1ccccc1)c1ccccc1`, the outcome was inactive.

As for `CC#Cc1cc(C)nc(Nc2ccccc2)n1`, the AC50 was 75 µM (active).

`Sc1ccccc1`: the outcome was inactive.

In the case of `CCCN(CCC)N=O`, the result was inactive.

For `Oc1ccc(C(c2ccc(O)cc2)(C(F)(F)F)C(F)(F)F)cc1`, the compound was classed as inactive; the AC50 is 11.1 µM (active) and 12.8 µM (active) and 8.79 µM (active).

As for `Nn1cnnc1`, the outcome was inactive.

Turning to `CC(C)(c1ccccc1)c1ccc(O)cc1`, the AC50 was 40.4 µM (active) [middle of 4 runs].

For `CCSC(=O)N(CC)C1CCCCC1`, the call was inactive.

As for `Cc1cc(-c2ccc(N)c(C)c2)ccc1N`, the compound was called inactive.

With `CCCCCCCCCC[N+](C)(C)CCCCCCCCCC`, the AC50 is 6.09 µM (active).

`Clc1ccc(Cl)cc1`: the compound was called inactive.

On to `O=S(=O)(O)C(F)(F)C(F)(F)C(F)(F)C(F)(F)F`, for which the compound was classed as inactive.

For the compound `CCC(C)(CC)c1cc(NC(=O)c2c(OC)cccc2OC)on1`, the concentration at half-maximal activity (AC50) is 32 µM (active).

`N#Cc1ccc(N(CC(N)=O)CC(F)(F)F)cc1C(F)(F)F`: the call was inactive.

Turning to `C[C@]12CCC(=O)C=C1CC[C@@H]1[C@@H]2CC[C@]2(C)C(=O)CC[C@@H]12`, the compound was called inactive; the AC50 is 161 µM (active) and 167 µM (active).

As for `CCCCCCOC(=O)c1ccccc1C(=O)OCCCCCC`, the result was inactive.

Regarding `CN(C)c1nc(=O)n(C2CCCCC2)c(=O)n1C`, the compound was called inactive.

In the case of `Oc1c(Cl)c(Cl)c(Cl)c(Cl)c1Cl`, the compound was called inactive; the AC50 is 31.6 µM (active) and 34.8 µM (active).

For the compound `Cc1cc(O)ccc1Cl`, the compound was classed as inactive.

With `CCC(C)(c1ccc(O)cc1)c1ccc(O)cc1`, the concentration at half-maximal activity (AC50) was 47.5 µM (active) [middle of 4 runs].

As for `CCC(=O)O[C@H]1CC[C@H]2[C@@H]3CCC4=CC(=O)CC[C@]4(C)[C@H]3CC[C@]12C`, the AC50 was 170 µM (active) and 169 µM (active) and 162 µM (active); the compound was classed as inactive.
